HCMV inh – qHTS Assay for inhibitors of the human cytomegalovirus (HCMV). HFF cells, HCMV-luciferase reporter, 72 h; stronger effect = lower value. activity change, negative = inhibition, % at 57.5 µM. 410,000 compounds, 4.5% hits; in the data active means activity change below about -60%; inconclusive means no clear call, values can overlap the other calls; inactive means above about -39%
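Compounds were evaluated in HFFs infected with an HCMV luciferase reporter virus (MOI 1 PFU/cell). Luciferase in lysates collected 72 h post infection served as the replication measure.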
Pf growth 48h – Primary qHTS for delayed death inhibitors of the malarial parasite plastid, 48 hour incubation | Potency, µM (doses to about 28.7 µM), hits mostly inhibitors | 310,000 compounds, 5.9% hits | P. falciparum luciferase growth in erythrocytes, 48 h
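Firefly luciferase activity from engineered P. falciparum reports growth; inhibitors lower the luminescent signal. Cultures contained 2% hematocrit erythrocytes at 0.1% final parasitemia.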
Pf growth 96h – Primary qHTS for delayed death inhibitors of the malarial parasite plastid, 96 hour incubation; P. falciparum luciferase reporter growth, 96 h; Potency, µM (doses to about 28.7 µM), hits mostly inhibitors; 320,000 compounds, 6.9% hits; AID 504834, 2011
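Parasite growth measured via integrated firefly luciferase reporter in P. falciparum. Infected erythrocytes at 2% hematocrit, 0.05% parasitemia final were treated 96 hours at 37 C under 5% CO2, and luminescence was read.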
Shiga inhibitor – A qHTS for Small Molecule Inhibitors of Shiga Toxin; 290,000 compounds, 9.2% hits; inhibition, % at 38.7 µM; AID 2315, 2010; Vero cells, Shiga toxin protein synthesis inhibition reporter; in the data active means inhibition mostly above about 28%, no sharp cut-off; inactive means mostly below about 43%
CHX counter – Cycloheximide Counterscreen for Small Molecule Inhibitors of Shiga Toxin; 300,000 compounds, 12% hits; cell reporter, cycloheximide protein synthesis inhibition counterscreen; max response, %; AID 2314, 2010; in the data active means max response mostly above about 13%, no sharp cut-off; inactive means mostly below about 14%; further: read at 38.3 µM for the half of the compounds with a filed dose
Each line names hits and unclear results; the compound was inactive in the other large screens. Shown are actives, neighbours in structure and some others; about 20% of the full set was active somewhere. Unless noted, the call rests on the fitted dose curve; in most records, active means well fitted inhibition curve with a large enough effect; inconclusive means small, poorly fitted or top-dose-only effect, or another doubt; inactive means no such curve, though single readings can be large or run the other way.

O=C(COC(=O)c1ccccc1Cl)NCCC1=CCCCC1	Shiga inhibitor 83, CHX counter 31
Cc1ccc([N+](=O)[O-])cc1NC(=O)Nc1cccc(F)c1	HCMV inh -96.8, Pf growth 48h 7.38µM, Pf growth 96h inconclusive
Cc1ccc(/C=C2\CCC3=C2OC(N)=C(C#N)C3c2ccc(C)cc2)cc1 (centres undefined)	Pf growth 48h inconclusive, Pf growth 96h inconclusive (no result: HCMV inh)
CC(C)Sc1ccc([N+](=O)[O-])cc1C(=O)Nc1ccncc1	Pf growth 48h inconclusive, Pf growth 96h 1.2µM
Cc1ccc(S(=O)(=O)Cn2nnnc2C(C(C)C)N2CCN(Cc3ccco3)CC2)cc1 (centres undefined)	Pf growth 48h 10.4µM
O=C1C(Cl)=C(Nc2ccc3cn[nH]c3c2)C(=O)c2ccccc21	HCMV inh -99.9, Pf growth 48h 11.7µM, Pf growth 96h 8.28µM
O=C(Nc1ccccc1)N(C1=NCCCCS1)c1ccccc1	HCMV inh -104, CHX counter 24 (no result: Pf growth 96h)
O=C(Nc1c2c(nn1-c1ccccc1)CS(=O)(=O)C2)c1cccs1	none
CCc1ccc(C(=O)NC2=NC(c3cc(OC)ccc3OC)CC(=O)N2)cc1 (centres undefined)	none (no result: Pf growth 48h, Pf growth 96h, Shiga inhibitor, CHX counter)
Nc1cc(C(F)(F)F)ccc1S(=O)(=O)Nc1cccc2c1NCCC2	none (no result: HCMV inh, Pf growth 48h, Pf growth 96h)
Cc1ccc2c(c1)Oc1ccc(NC(=O)CCl)cc1C(=O)N2	HCMV inh -88, Pf growth 48h inconclusive, Pf growth 96h inconclusive
Cc1ccccc1-c1nnc(SCC(=O)Nc2ccc3c(c2)OCCO3)n1N	Pf growth 96h inconclusive
CN(C)c1cc[n+](CCC(=O)Nc2cccc([N+](=O)[O-])c2N)cc1	Pf growth 48h inconclusive, Pf growth 96h 3.3µM
CN1C(=O)[C@@H]2[C@@H]3C[C@@H]([C@H]4ON=C(c5ccc(Cl)cc5Cl)[C@@H]34)[C@@H]2C1=O	none
N#CCSc1nnc(-c2sc3ccccc3c2Cl)o1	CHX counter 42.1
O=C(COc1ccccc1)Nc1ccc(-c2nnc(-c3ccco3)o2)cc1	none (no result: Pf growth 96h)
Cc1c(C(=O)N2CCC(C)CC2)sc2ncnc(N3CCN(c4ccccc4)CC3)c12	none
COc1ccc(NCc2nc3ccccc3n2CCOc2ccccc2C)cc1	none (no result: Pf growth 48h, Pf growth 96h, Shiga inhibitor, CHX counter)
CCC1(C)NC(=O)N(/N=C/c2ccc(C)s2)C1=O (centres undefined)	HCMV inh -98, Shiga inhibitor 47, CHX counter 46
COc1ccc(S(=O)(=O)CCC(=O)NCCc2ccc(C)cc2)cc1	none (no result: Pf growth 96h)
O=C1CC(O)(C(F)(F)F)Oc2c1ccc1ccccc21 (centres undefined)	CHX counter 19 (no result: Pf growth 96h)
COCCc1ncc(CN2CCCCC2C(=O)Nc2ccc(Oc3ccccc3)nc2)cn1 (centres undefined)	none
COc1cc(O)oc1C=Nc1ccc(Cl)cc1	none
CCc1nc2ccc(C(=O)N3CCCC(C(N)=O)C3)cn2c1N(CCC(C)C)CCN(C)C (centres undefined)	none (no result: Pf growth 48h, Pf growth 96h, Shiga inhibitor, CHX counter)
O=c1oc(Nc2ccccc2F)nc2ccccc12	Shiga inhibitor 52.5, CHX counter 33.6
Cc1c(C#N)c(NC(=O)CCl)n(Cc2ccc(F)cc2)c1C	HCMV inh -67.7, Pf growth 48h inconclusive, Pf growth 96h inconclusive
COc1cccc(CNC(=O)CCNS(=O)(=O)c2cccs2)c1	Pf growth 96h 1.2µM
Cc1ccc(Nc2nc(-c3ccc(S(=O)(=O)N4CCOCC4)cc3)cs2)cc1Cl	HCMV inh -74, Pf growth 48h 10µM
O=C(CCCNC(=O)c1ccc(Cl)cc1)Nc1ccc(F)c(S(=O)(=O)N2CCOCC2)c1	Pf growth 48h inconclusive (no result: Shiga inhibitor, CHX counter)
CCCN1CCC(=O)N(C(CSc2ccc(C)cc2)CC(C)C)CC1 (centres undefined)	Shiga inhibitor 77, CHX counter 42 (no result: HCMV inh, Pf growth 48h, Pf growth 96h)
Cc1ccc(NC(=O)c2cccc(-n3cnnn3)c2)cc1Cl	Pf growth 48h 9.3µM, Pf growth 96h inconclusive (no result: Shiga inhibitor, CHX counter)
Cc1ccc(S(=O)(=O)Nc2cccc(C(=O)NCC(c3ccco3)N3CCCC3)c2)cc1F (centres undefined)	Pf growth 48h inconclusive, Pf growth 96h inconclusive (no result: Shiga inhibitor, CHX counter)
O=C(CN1C2CCCC1CC(NC(=O)c1ccccc1)C2)Nc1ccccc1 (centres undefined)	Pf growth 48h inconclusive, Pf growth 96h 8.3µM
O=C(Nc1nnc(-c2ccccc2)s1)c1ccccc1O	none
C=CCNC(=S)N/N=C/c1ccc(C)c([N+](=O)[O-])c1	HCMV inh inconclusive
Oc1ccc(C[C@H]2CNC(=S)N2CC2CCCN2C[C@H](Cc2ccc(O)cc2)N2C[C@H](Cc3ccc(O)cc3)N(CC3CCCCC3)C2=S)cc1 (some centres undefined)	HCMV inh -93 (no result: Pf growth 48h, Pf growth 96h, Shiga inhibitor, CHX counter)
